# Measurements from PubChem BioAssay (NCI).
# This is part of a sample that, as a whole, favours compounds with a hit. Of some 83,000 tested, about 20% had one in any assay.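 Assay: single dose, 48 h. Readout: percent growth (0 = no net growth; negative = cell death). Active: <10.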 A number with no mark means an inactive call. Active and inactive are the calls of the source.
# Assays:
# Experiment in all cases: NCI-60 one-dose screen, 48 h (100 = growth as untreated, 0 = no growth, -100 = all killed)
# Conditions in all cases: 10 µM unless noted
# [1] = tested on: NCI-H23 lung
# [2] = tested on: NCI-H226 lung
# [3] = tested on: NCI-H322M lung
# [4] = tested on: HOP-62 NSCLC
# [5] = tested on: NCI-H460 lung
# [6] = tested on: HOP-92 NSCLC
# [7] = tested on: NCI-H522 lung
# [8] = tested on: A549/ATCC NSCLC
# [9] = tested on: 786-0 renal
# [10] = tested on: COLO 205 colon
# [11] = tested on: DU-145 prostate
# [12] = tested on: K-562 leukemia
# [13] = tested on: MALME-3M melanoma
# [14] = tested on: MDA-MB-231 breast
# [15] = tested on: RXF 393 renal
# [16] = tested on: SF-268 CNS
# [17] = tested on: SF-295 CNS
# [18] = tested on: SF-539 CNS
# [19] = tested on: UACC-257 melanoma
# [20] = tested on: M14 melanoma
Compound,growth [1],growth [2],growth [3],growth [4],growth [5],growth [6],growth [7],growth [8],growth [9],growth [10],growth [11],growth [12],growth [13],growth [14],growth [15],growth [16],growth [17],growth [18],growth [19],growth [20]
Cc1ccc([N+](=O)[O-])c(C)n1,108%,106%,101%,106%,112%,84.2%,98.9%,105%,114%,111%,114%,114%,100%,117%,128%,98.6%,97.7%,89.5%,98.1%,110%
COc1cc(N)c2ncccc2c1Cl,104%,96%,97.9%,102%,109%,101%,81.8%,103%,95%,116%,119%,102%,113%,96.2%,96.5%,106%,101%,87.3%,109%,103%
CN(C)c1ccc(O)c2c1CC1CC3C(N(C)C)C(=O)C(C(N)=O)=C(O)C3(O)C(=O)C1=C2O (stereo not given),51.1%,71%,38.7%,55%,29.1%,21.7%,35.6%,21.3%,45.3%,56.3%,49%,45.2%,46.8%,66.3%,46.3%,46.1%,11.8%,41.6%,48.4%,42.1%
C/C(=N\O)c1ccccn1,104%,98%,101%,102%,103%,95.4%,83.2%,91.2%,101%,108%,106%,106%,108%,101%,108%,96.8%,102%,103%,86.3%,105%
CC(=O)OC(C)c1cccc(C#N)c1 (stereo not given),103%,94.7%,104%,94.8%,108%,91.3%,103%,98.6%,104%,113%,108%,103%,103%,108%,110%,103%,102%,101%,100%,97.4%
CCCCOC(=O)c1ccc(NC(=O)CCl)cc1,10.4%,71%,93.7%,102%,35.8%,27%,-77.7% (active),69.4%,70.2%,68.8%,78.3%,5.65% (active),-67.5% (active),7.83% (active),89.5%,35.7%,90%,69.9%,75.5%,51.2%
O=C(O)c1ccccc1Cc1ccc2c(c1)CCCC2,100%,92.5%,99.2%,111%,106%,107%,98.3%,94.9%,107%,112%,118%,106%,108%,95%,105%,99.5%,116%,110%,100%,110%
